The text below walks through data of article PMC8384837, “Expanding the binding specificity for RNA recognition by a PUF domain”.

Holding throughout (experiment): yeast three-hybrid, YBZ-1, SC-Leu-His + 0.5 mM 3-AT, 4 days
Holding throughout (conditions): tags: N-Gal4 AD-HA kept; label: inside an RPR1-promoter hybrid RNA with tandem MS2 sites; ssRNA

In test [1] the target is PUM1 PUF domain R4-ACS (Homo sapiens, UniProt Q14671 828-1176, N971A;H972C;Q975S). The procedure, abridged:
(§1)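 Repeat regions from input (SC-Leu) and selection (SC-Leu-His + 0.5 mM 3-AT) plates were PCR-amplified and Illumina-sequenced after four days of growth. The cells were strain YBZ-1 with a LexA–MS2 coat fusion and a HIS3 reporter, co-expressing Pumilio-1 PUF domain libraries and matching RNA elements from a centromeric plasmid. The interaction score is the log change in variant frequency from input to selection, taken in log2 with a pseudocount of 1 for absent variants.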

The target in test [2] is PUM1 PUF domain R4-GFP (Homo sapiens, UniProt Q14671 828-1176, N971G;H972F;Q975P). In outline:
as §1

Test [3] has as its target PUM1 PUF domain R7-RRT (Homo sapiens, UniProt Q14671 828-1176, S1079R;N1080R;E1083T). The procedure, abridged: as §1
In test [4] the target is PUM1 PUF domain R7-RPV (Homo sapiens, UniProt Q14671 828-1176, S1079R;N1080P;E1083V). The procedure, abridged:
as §1

In test [5] the target is PUM1 PUF domain R5-RSG (Homo sapiens, UniProt Q14671 828-1176, C1007R;R1008S;Q1011G). The procedure, abridged:
as §1

Test [6] deals with PUM1 PUF domain R4-ERQ (Homo sapiens, UniProt Q14671 828-1176, N971E;H972R). The procedure, abridged: as §1
Chain of PUM1 PUF domain R4-ERQ (Q14671 828-1176 N971E/H972R): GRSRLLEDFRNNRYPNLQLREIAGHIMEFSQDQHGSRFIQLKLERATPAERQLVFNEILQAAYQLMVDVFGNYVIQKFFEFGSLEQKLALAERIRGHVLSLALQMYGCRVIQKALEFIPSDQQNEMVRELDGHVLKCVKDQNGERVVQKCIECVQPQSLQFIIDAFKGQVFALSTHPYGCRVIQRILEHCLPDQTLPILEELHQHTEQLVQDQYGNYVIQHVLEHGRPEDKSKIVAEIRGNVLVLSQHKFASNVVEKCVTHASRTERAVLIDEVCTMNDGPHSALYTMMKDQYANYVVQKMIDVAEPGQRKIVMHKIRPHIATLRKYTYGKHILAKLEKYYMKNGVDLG
For test [7], the target named is PUM1 PUF domain R7-GPR (Homo sapiens, UniProt Q14671 828-1176, S1079G;N1080P;E1083R). The procedure, abridged:
as §1

For test [8], the target named is PUM1 PUF domain R7-QRR (Homo sapiens, UniProt Q14671 828-1176, S1079Q;N1080R;E1083R). The procedure, abridged: as §1
The target in test [9] is PUM1 PUF domain R8-RFS (Homo sapiens, UniProt Q14671 828-1176, N1122R;Y1123F;Q1126S). The procedure, abridged:
as §1

Test [10] deals with T1, PUM1 PUF domain R6-QYG (Homo sapiens, UniProt Q14671 828-1176, N1043Q;Q1047G).
T1 sequence: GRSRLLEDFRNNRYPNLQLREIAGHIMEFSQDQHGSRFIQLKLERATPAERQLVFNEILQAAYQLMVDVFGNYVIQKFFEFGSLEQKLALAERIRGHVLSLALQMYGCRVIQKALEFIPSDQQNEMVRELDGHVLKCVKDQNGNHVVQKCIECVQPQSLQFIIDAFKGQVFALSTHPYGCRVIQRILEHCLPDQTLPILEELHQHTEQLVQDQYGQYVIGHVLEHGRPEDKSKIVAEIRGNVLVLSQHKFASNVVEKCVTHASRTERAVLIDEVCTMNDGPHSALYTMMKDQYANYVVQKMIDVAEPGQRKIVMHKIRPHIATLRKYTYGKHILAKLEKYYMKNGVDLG
The procedure, abridged:
as §1

The target of test [11] is PUM1 PUF domain R3-TRS (Homo sapiens, UniProt Q14671 828-1176, C935T;Q939S). The procedure, abridged:
as §1

The target in test [12] is PUM1 PUF domain R3-PHQ (Homo sapiens, UniProt Q14671 828-1176, C935P;R936H). The procedure, abridged:
as §1

Test [13] has as its target PUM1 PUF domain R8-PWW (Homo sapiens, UniProt Q14671 828-1176, N1122P;Y1123W;Q1126W). The procedure, abridged:
as §1

The target in test [14] is PUM1 PUF domain R3-LYL (Homo sapiens, UniProt Q14671 828-1176, C935L;R936Y;Q939L). In outline:
as §1

For test [15], the target named is PUM1 PUF domain R1-NFV (Homo sapiens, UniProt Q14671 828-1176, S863N;R864F;Q867V). In outline: as §1
Test [16] concerns the target PUM1 PUF domain R1-AWR (Homo sapiens, UniProt Q14671 828-1176, S863A;R864W;Q867R). In outline:
as §1

Test [17] addresses PUM1 PUF domain R3-IFL (Homo sapiens, UniProt Q14671 828-1176, C935I;R936F;Q939L). The procedure, abridged:
as §1

For test [18], the target named is PUM1 PUF domain R3-KSD (Homo sapiens, UniProt Q14671 828-1176, C935K;R936S;Q939D). In outline:
as §1

Test [19] addresses PUM1 PUF domain R3-RSQ (Homo sapiens, UniProt Q14671 828-1176, C935R;R936S). In outline: as §1
Test [20] deals with PUM1 PUF domain R3-MWP (Homo sapiens, UniProt Q14671 828-1176, C935M;R936W;Q939P). In outline: as §1
Chain of PUM1 PUF domain R3-MWP (Q14671 828-1176 C935M/R936W/Q939P): as the sequence (Q14671 828-1176 N971E/H972R) above, with C108M, R109W, Q112P, E144N, R145H counted along it

Chain of PUM1 PUF domain R4-ACS (Q14671 828-1176 N971A/H972C/Q975S): as the sequence (Q14671 828-1176 N971E/H972R) above, with E144A, R145C, Q148S counted along it
Chain of PUM1 PUF domain R3-TRS (Q14671 828-1176 C935T/Q939S): as the sequence (Q14671 828-1176 N971E/H972R) above, with C108T, Q112S, E144N, R145H counted along it
Chain of PUM1 PUF domain R3-LYL (Q14671 828-1176 C935L/R936Y/Q939L): as the sequence (Q14671 828-1176 N971E/H972R) above, with C108L, R109Y, Q112L, E144N, R145H counted along it
Chain of PUM1 PUF domain R4-GFP (Q14671 828-1176 N971G/H972F/Q975P): as the sequence (Q14671 828-1176 N971E/H972R) above, with E144G, R145F, Q148P counted along it
Chain of PUM1 PUF domain R7-RPV (Q14671 828-1176 S1079R/N1080P/E1083V): as the sequence (Q14671 828-1176 N971E/H972R) above, with E144N, R145H, S252R, N253P, E256V counted along it
Chain of PUM1 PUF domain R3-PHQ (Q14671 828-1176 C935P/R936H): as the sequence (Q14671 828-1176 N971E/H972R) above, with C108P, R109H, E144N, R145H counted along it
Chain of PUM1 PUF domain R8-PWW (Q14671 828-1176 N1122P/Y1123W/Q1126W): as the sequence (Q14671 828-1176 N971E/H972R) above, with E144N, R145H, N295P, Y296W, Q299W counted along it
Chain of PUM1 PUF domain R3-RSQ (Q14671 828-1176 C935R/R936S): as the sequence (Q14671 828-1176 N971E/H972R) above, with C108R, R109S, E144N, R145H counted along it

“GGCUAGAACUAGUGGAUCCCCCGGCGCCCGGCGGCUCGAGCCCGGGUAAGUGUAUAUAGUCUGCAUGCCGCCGGGCGCCAUGCCUGCAGGUCGACUCUAGAAAACAUG”: the results for the binding signal in test [1] and in [2] were 1.22 log2 enrichment (interaction score) and 5.97 log2 enrichment (interaction score), respectively.
Regarding “GGCUAGAACUAGUGGAUCCCCCGGCGCCCGGCGGCUCGAGCCCGGGUAAGUUUAAAUAGUCUGCAUGCCGCCGGGCGCCAUGCCUGCAGGUCGACUCUAGAAAACAUG”, the values for the binding signal in test [3] and in [4] were 4.83 log2 enrichment (interaction score) and 3.09 log2 enrichment (interaction score), respectively.
Take “GGCUAGAACUAGUGGAUCCCCCGGCGCCCGGCGGCUCGAGCCCGGGUAAGUGUCAAUAGUCUGCAUGCCGCCGGGCGCCAUGCCUGCAGGUCGACUCUAGAAAACAUG”: in [5], the binding signal was 3.08 log2 enrichment (interaction score).
In the case of “GGCUAGAACUAGUGGAUCCCCCGGCGCCCGGCGGCUCGAGCCCGGGUAAGUGUACAUAGUCUGCAUGCCGCCGGGCGCCAUGCCUGCAGGUCGACUCUAGAAAACAUG”, the binding signal in [1] was 1.22 log2 enrichment (interaction score); in [6] it was 2.62 log2 enrichment (interaction score); in test [2], 5.41 log2 enrichment (interaction score).
On to “GGCUAGAACUAGUGGAUCCCCCGGCGCCCGGCGGCUCGAGCCCGGGUAAGUCUAAAUAGUCUGCAUGCCGCCGGGCGCCAUGCCUGCAGGUCGACUCUAGAAAACAUG”, for which the binding signal in test [7] is 3.96 log2 enrichment (interaction score); in [3], 4.42 log2 enrichment (interaction score); in test [8], 3.77 log2 enrichment (interaction score); in test [4], 1.08 log2 enrichment (interaction score).
In the case of “GGCUAGAACUAGUGGAUCCCCCGGCGCCCGGCGGCUCGAGCCCGGGUAAGUGUAAAUAGUCUGCAUGCCGCCGGGCGCCAUGCCUGCAGGUCGACUCUAGAAAACAUG”, the binding signal in [9] was 6.27 log2 enrichment (interaction score); in test [10], 3.17 log2 enrichment (interaction score); in [1], 2.98 log2 enrichment (interaction score); in test [2], 4.75 log2 enrichment (interaction score); in [11] it was 4.62 log2 enrichment (interaction score); in [12], 4.19 log2 enrichment (interaction score). The values for the binding signal in [13] and in test [14] were 3.57 log2 enrichment (interaction score) and 4.43 log2 enrichment (interaction score), respectively.
In the case of “GGCUAGAACUAGUGGAUCCCCCGGCGCCCGGCGGCUCGAGCCCGGGUAAGCGUAAAUAGUCUGCAUGCCGCCGGGCGCCAUGCCUGCAGGUCGACUCUAGAAAACAUG”, the binding signal in [9] was 5.73 log2 enrichment (interaction score).
As for “GGCUAGAACUAGUGGAUCCCCCGGCGCCCGGCGGCUCGAGCCCGGGUAAGUGUAAAUUGUCUGCAUGCCGCCGGGCGCCAUGCCUGCAGGUCGACUCUAGAAAACAUG”, the results for the binding signal in test [15] and in test [16] were 5.68 log2 enrichment (interaction score) and 1.06 log2 enrichment (interaction score), respectively.
Regarding “GGCUAGAACUAGUGGAUCCCCCGGCGCCCGGCGGCUCGAGCCCGGGUAAGUGUAAAUCGUCUGCAUGCCGCCGGGCGCCAUGCCUGCAGGUCGACUCUAGAAAACAUG”, the binding signal in test [16] is 4.26 log2 enrichment (interaction score).
“GGCUAGAACUAGUGGAUCCCCCGGCGCCCGGCGGCUCGAGCCCGGGUAAGUGUAAUUAGUCUGCAUGCCGCCGGGCGCCAUGCCUGCAGGUCGACUCUAGAAAACAUG”: the binding signal was 3.79 log2 enrichment (interaction score) in test [17]; 2.88 log2 enrichment (interaction score) in [18]; 4.22 log2 enrichment (interaction score) in test [19]; 1.31 log2 enrichment (interaction score) in [11]; 3.31 log2 enrichment (interaction score) in test [20]; 3.45 log2 enrichment (interaction score) in test [14].
On to “GGCUAGAACUAGUGGAUCCCCCGGCGCCCGGCGGCUCGAGCCCGGGUAAGUGUAAGUAGUCUGCAUGCCGCCGGGCGCCAUGCCUGCAGGUCGACUCUAGAAAACAUG”, for which the binding signal is 1.93 log2 enrichment (interaction score) in [11], 5.07 log2 enrichment (interaction score) in [20] and 4.81 log2 enrichment (interaction score) in test [14].
With “GGCUAGAACUAGUGGAUCCCCCGGCGCCCGGCGGCUCGAGCCCGGGUAAGUGUUAAUAGUCUGCAUGCCGCCGGGCGCCAUGCCUGCAGGUCGACUCUAGAAAACAUG”, in test [5], the binding signal was 2.84 log2 enrichment (interaction score).
